MCL1 BIM primary = MCL1-BIM-BH3 interaction inhibition (human). Q07820. inhibition, % at 10.9 µM. 0.68% of 320,000 active. GST-MCL1 / FITC-Bim-BH3 fluorescence polarization;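 active = inhibition above the mean inhibition of all tested compounds plus 3 SD, set per campaign, cut at about 40% in these data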;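 note: 0% = DMSO wells and 100% = unlabeled Bim-BH3 peptide control; higher means more loss of mP so more displacement of Bim peptide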
EBV gp42 inh = inhibitors of Epstein-Barr virus glycoprotein 42; AID 1085; inhibition, % (tested at 21.74 µM); 0.42% of 220,000 active; Q1HVG2; Fluorescence polarization binding assay, mP read-out; in the data active = inhibition above about 50%
GLD-1 TGE inh = GLD-1-TGE RNA interaction inhibition (C. elegans). Q17339. 0.44% of 320,000 active. AID 2280. inhibition, % at 5.96 µM. purified GLD-1 + fluorescein TGE RNA, fluorescence polarization;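 active = percent inhibition above a per-plate cutoff, the plate mean of test compounds plus 3 SD, cut at about 30% in these data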;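 note: 0% = DMSO wells with GLD-1 and probe and 100% = wells lacking GLD-1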
Target sequence (Q17339 whole entry, looked up): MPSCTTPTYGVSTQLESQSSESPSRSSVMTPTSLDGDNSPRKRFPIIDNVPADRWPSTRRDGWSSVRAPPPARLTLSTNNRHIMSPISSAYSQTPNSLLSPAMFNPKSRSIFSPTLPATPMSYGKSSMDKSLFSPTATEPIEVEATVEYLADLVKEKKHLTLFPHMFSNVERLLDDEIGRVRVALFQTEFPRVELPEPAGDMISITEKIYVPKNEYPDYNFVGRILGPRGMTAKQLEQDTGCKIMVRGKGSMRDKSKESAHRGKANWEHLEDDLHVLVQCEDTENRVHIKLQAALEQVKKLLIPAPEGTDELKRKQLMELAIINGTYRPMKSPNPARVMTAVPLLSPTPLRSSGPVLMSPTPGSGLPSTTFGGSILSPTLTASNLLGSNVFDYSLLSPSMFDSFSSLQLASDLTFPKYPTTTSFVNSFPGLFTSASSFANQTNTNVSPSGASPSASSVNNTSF
MEX-5 binding = C. elegans MEX-5 TCR-2 RNA binding activity; MEX-5/FITC-TCR2 RNA binding, fluorescence polarization; hits give low values; Q9XUB2; activity score (negative = inhibition of binding), % at 10 µM; AID 1832; 0.38% of 300,000 active;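 active = inhibition past about -25% in most replicates, and total fluorescence under double the plate's negative control median, limit read from the data; inconclusive = replicates evenly split on the limit, or fluorescence at least double controls; inactive = too little inhibition in most replicates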;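 note: 0% = DMSO and -100% = 5 µM competing unlabeled TCR2 RNA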
Bcl-xL primary = Bcl-xL (human) inhibition. GST-Bcl-xL / FITC-Bim BH3 peptide fluorescence polarization. inhibition, % at 10.9 µM. Q07817. 0.7% of 320,000 active;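 active = inhibition above the mean of all tested compounds plus 3 SD, cutoff set per campaign, cut at about 30% in these data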;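 note: 0% = DMSO wells and 100% = unlabeled Bim-BH3 peptide competitor; inhibitors lower millipolarization by displacing the labeled peptide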
Bcl-xL conf = Bcl-xL (human) inhibition, MCL1 counter-screen confirmation; inhibition, % at 10.9 µM; AID 2166; shares compounds with MCL1 BIM primary; 54% of 1,700 active; GST-Bcl-xL / FITC-Bim BH3 peptide FP binding;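 active = inhibition above a cutoff equal to the mean inhibition of all tested compounds plus 3 SD, cut at about 30% in these data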;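 note: 0% = DMSO wells and 100% = unlabeled Bim BH3 control peptide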
MCL1 BIM confirm = MCL1-BIM-BH3 interaction inhibition, confirmation; shares compounds with MCL1 BIM primary; GST-MCL1 / FITC-Bim-BH3 fluorescence polarization; inhibition, % at 10.9 µM; 61% of 1,700 active; AID 2168;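 active = inhibition above the average of all tested compounds plus 3 SD, cut at about 40% in these data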;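 note: 0% = DMSO wells and 100% = unlabeled Bim-BH3 control peptide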
* marks the source's active call; other numbers are inactive results; u = inconclusive; x = not tested or not shown; + = active, no number. In the library only some 1.3% were active in any assay of this set; here they are far more common.

SMILES	MCL1 BIM primary	EBV gp42 inh	GLD-1 TGE inh	MEX-5 binding	Bcl-xL primary	Bcl-xL conf	MCL1 BIM confirm
CC(=O)Nc1ccccc1-c1ccc(C)o1	-7	-3	0	1	1	x	x
Cc1ccc(S(=O)(=O)CCC(=O)OCC(=O)Nc2cc(C)on2)cc1	+	-6	183*	1	+	9	-1
CCN(C(=O)c1coc(=O)c(Br)c1)c1ccc2c(c1)OCO2	62*	32	18	-12	58*	110*	122*
O=C1CCN2C=Nc3cccc4ccc1c2c34	+	137*	169*	u	+	192*	+
O=C1NC(=O)C(c2ccccc2[N+](=O)[O-])=C1Nc1ccc(O)c(Cl)c1	50*	x	3	-12	29	24	27
O=C(O)C1Nc2c(C(=O)N3CCOCC3)cccc2C2C=CCC12 (stereo unspecified)	68*	-3	17	-57*	50*	42*	72*
COc1cccc(OCCCn2cc(/C=C3/C(=N)N4C=C(C)SC4=NC3=O)c3ccccc32)c1	66*	37	6	-29*	59*	10	15
CCOC(=O)COn1c(=O)c(-c2ccc(F)cc2)[n+]([O-])c2ccccc21	x	x	x	-2	x	x	x
Cc1cc(C)c2c(c1)NC(C(=O)O)C1CC=CC21 (stereo unspecified)	115*	x	3	-38*	69*	45*	92*
COc1ccc(CNC(=O)CCS(=O)(=O)c2ccc3c(c2)NC(=O)CS3)cc1	2	x	-1	-3	6	x	x
CCCS(=O)(=O)c1c(S(=O)(=O)CCC)c2c(N)cccn2c1C(=O)c1ccccc1	-5	8	18	-3	8	x	x
Oc1cccc(O)c1O	63*	x	17	x	14	30	42*
Fc1ccc(-n2nnc(-c3ccccc3Br)n2)cc1	+	x	4	2	10	6	8
Cc1cc2c(cc1[N+](=O)[O-])NC(CNC(C)C)CC2 (stereo unspecified)	96*	-18	51*	0	98*	5	4
CN1C(=O)N(C)C2C1NC(=O)N2C (stereo unspecified)	3	-22	5	-2	5	x	x
Cc1cc[n+](-c2[nH]c(=O)sc2/C=N/N=C(\[O-])CCn2c3ccccc3c3ccccc32)cc1	49*	34	22	x	27	19	50*
Cc1cccc2cc3c(N)c(C(=O)Nc4ccc(N5CCOCC5)cc4)sc3nc12	-67	5	-8	u	-25	x	x
C=CCOC(=O)C1=C(C)Nc2ncnn2C1c1cc(Br)ccc1F (stereo unspecified)	6	-19	1	2	6	x	x
COc1ccc2c(CC(=O)Nc3cccc(S(=O)(=O)N4CCOCC4)c3)coc2c1	-17	0	-7	0	3	x	x
Clc1ccc(-c2cn3nc4c(nc3n2)CCCC4)cc1	106*	-13	81*	1	104*	77*	89*
O=C(CSc1nnc(SCc2ccccc2)s1)N/N=C/C=C/c1ccco1	58*	68*	5	1	9	23	67*
O=C(c1cc(-c2ccco2)nn1-c1cccc(Cl)c1)N1CCCCC1	70*	3	-6	2	3	26	65*
COC(=O)N/N=C/c1cn(CCOc2cccc(OC)c2)c2ccccc12	-11	x	-2	-1	-2	x	x
Cc1cccc(CN2CCN(Cc3cccc(-n4cccn4)c3)CC2CCO)n1 (stereo unspecified)	0	-4	1	-2	3	x	x
Cc1cc(C)c(C#N)c(SCC(=O)N2CCN(Cc3ccccc3)CC2)n1	8	13	2	1	6	x	x
O=C1C2CC=C(Cl)CC2C(=O)N1CCCCCCN1C(=O)C2CC=C(Cl)CC2C1=O (stereo unspecified)	40*	63*	15	-28*	30	33*	55*
Cc1cccc(N2CCN(C(=O)COc3cc(=O)n(C)c4ccccc34)CC2)c1C	3	-4	3	2	8	x	x
